Molecules are shown by their SMILES. Results filed as inconclusive are left out. Calls of active or inactive are those of the source. The calls were made as follows: active = hit-call score of the fitted dose curve at least 0.9, where 1 is the maximum; inconclusive = response in the unintended direction; inactive = score below 0.9.

Glyceraldehyde-3-phosphate dehydrogenase (Homo sapiens), sequence (P04406 whole entry, looked up): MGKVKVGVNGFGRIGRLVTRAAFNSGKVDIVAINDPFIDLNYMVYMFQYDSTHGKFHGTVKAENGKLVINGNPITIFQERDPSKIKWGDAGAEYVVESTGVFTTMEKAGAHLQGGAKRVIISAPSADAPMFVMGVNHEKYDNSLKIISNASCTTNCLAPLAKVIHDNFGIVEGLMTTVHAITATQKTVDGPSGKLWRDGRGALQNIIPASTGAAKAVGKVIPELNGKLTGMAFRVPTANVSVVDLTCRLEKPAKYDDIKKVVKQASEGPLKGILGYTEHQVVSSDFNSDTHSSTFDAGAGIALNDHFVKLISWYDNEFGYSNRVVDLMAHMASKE

Read-out in this assay: Glyceraldehyde-3-phosphate dehydrogenase (Homo sapiens) (UniProt P04406)
The experiment in a line: CLD_GAPDH_48hr: CellzDirect (CLD) Gene Expression Assay for Baseline Control (Glyceraldehyde 3-phosphate dehydrogenase) at 48 hours (AID 2283706).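 Also: active means higher GAPDH mRNA than DMSO vehicle.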 The protocol: CLD_48hr is a cell-based, multiplexed-readout assay that uses hepatocyte, a human liver primary cell, with measurements taken at 48 hours after chemical dosing in a 96-well plate.CLD_GAPDH_48hr is one of 16 assay component(s) measured or calculated from the CLD_48hr assay. It is designed to make measurements of mRNA induction, a form of inducible reporter, as detected with chemiluminescence signals by Quantitative Nuclease Protection Assay (qNPA) technology.Data from the assay component CLD_GAPDH_48hr was analyzed at the endpoint, CLD_GAPDH_48hr, in the positive analysis fitting direction relative to DMSO as the negative control and baseline of activity. Using a type of inducible reporter, gain-of-signal activity can be used to understand changes in the reporter gene as they relate to the gene GAPDH. Furthermore, this assay endpoint can be referred to as a secondary readout, because this assay has produced multiple assay endpoints where this one serves a background control function. To generalize the intended target to other relatable targets, this assay endpoint is annotated to the background measurement intended target family, where subfamily is baseline control.
Human hepatocyte cultures were treated daily for two consecutive days with fresh dosing solutions containing appropriate concentrations of the 320 ToxCast chemicals (chemical identities were blinded to CellzDirect and other ToxCast collaborators), vehicle control (0.2% DMSO), and positive control inducers as summarized in Table 1. Due to the large number of treatment groups and chemicals examined, the ToxCast chemicals were divided into two groups (spanning two independent cultures of hepatocytes from separate donor preparations (Hu778: ToxCast plates 1 and 2; Hu776: ToxCast plates 3 and 4). Each preparation of human hepatocyte cultures was treated with respective vehicle control, medium only control, set of six positive controls/reference chemicals for the five hepatic receptor pathways, and a subset of eight of the ToxCast chemicals (indoxacarb, pyrithiobac-sodium, norflurazon, cyhalofop-butyl, methomyl, thiram, acetochlor, and propiconazole). These replicate data, coupled with internal replicates designed within the blinded ToxCast chemical library, provided additional data to evaluate interindividual differences between hepatocyte preparations and their potential impact on chemical profiles.Cell morphology and integrity were evaluated using phase-contrast microscopy as an indicator of hepatocyte cell health (Tyson & Green, 1987). Cultures for each treatment group (i.e., media, vehicle [0.2% DMSO], positive control inducers [multiple concentrations], and the ToxCast chemicals [multiple concentrations]) were observed and cell morphology was assessed relative to vehicle control cultures at each harvest time point (0, 6, 24, or 48 h). […] Images were evaluated at the conclusion of the study to assess changes in cell integrity and account for the effects of chemical exposure on uncharacteristic changes in concentration-dependent gene expression profiles. The results from these determinations of apparent cytotoxicity were annotated (yes/no) alongside the corresponding qNPA data for reference.At the conclusion of each treatment period, hepatocyte cultures (96-well) were washed with 1 volume of HBSS, lysed by addition of 25 ul ArrayPlate lysis buffer (HTG, Tucson, AZ), and 70 ul/well of Denaturation Oil, denatured by incubation at 95C for 10 min, and frozen at approximately -70C until analysis by nuclease protection assay (qNPA) (Roberts et al., 2007). For qNPA analysis, cell lysates were thawed at 50C for approximately 30 min, qNPA probes were added, and samples were incubated at 95C for 10 min to begin the detection process by denaturing the target RNA, dissociating the duplexes and secondary structure hybridization. At the conclusion of the hybridization period, S1 nuclease reagent was added to each sample to digest all nonprotected nucleotides at 50C for 60-90 min. […]
For the molecule `CCOc1nc(NC)nc(NC(=O)NS(=O)(=O)c2ccccc2C(=O)OC)n1`, the call was inactive.
The result for `COC(=O)c1ccccc1CS(=O)(=O)NC(=O)Nc1nc(OC)cc(OC)n1` reads “inactive”; that for `CNC(=O)Oc1ccccc1OC(C)C`, “inactive”; that for `N#Cc1c(Cl)c(Cl)c(Cl)c(C#N)c1Cl`, “inactive”.
The value for `CC(C)OC(=O)Nc1cccc(Cl)c1` was “inactive”; that for `CN1CSC(=S)N(C)C1` was “inactive”.
The result for `COP(=O)(OC)OC=C(Cl)Cl` reads “inactive”.
`CNC(=O)/C=C(\C)OP(=O)(OC)OC`: the result was inactive.
The value for `CC(C)N(C(=O)COc1nnc(C(F)(F)F)s1)c1ccc(F)cc1` was “inactive”; that for `[2H]C1([2H])[n+]2ccccc2-c2cccc[n+]2C1([2H])[2H]` was “inactive”; that for `Oc1cc(Cl)ccc1Oc1ccc(Cl)cc1Cl` was “inactive”.
The result for `O=C(O)C(F)(F)C(F)(F)C(F)(F)C(F)(F)C(F)(F)C(F)(F)C(F)(F)F` reads “inactive”; that for `CC1(c2ccc(Oc3ccccc3)cc2)OC(=O)N(Nc2ccccc2)C1=O` (centres undefined), “inactive”; that for `O=S(=O)(O)C(F)(F)C(F)(F)C(F)(F)C(F)(F)C(F)(F)C(F)(F)C(F)(F)C(F)(F)F`, “inactive”.
With `CC[C@H](C)[C@H]1O[C@]2(C=C[C@@H]1C)C[C@@H]1C[C@@H](C/C=C(\C)[C@@H](O[C@H]3C[C@H](OC)[C@@H](O[C@H]4C[C@H](OC)[C@@H](O)[C@H](C)O4)[C@H](C)O3)[C@@H](C)/C=C/C=C3\CO[C@@H]4[C@H](O)C(C)=C[C@@H](C(=O)O1)[C@]34O)O2` (tested in a mixture with another compound), the call was inactive.
The result for `Cc1cc(C)nc(NC(=O)NS(=O)(=O)c2ccccc2C(=O)OC2COC2)n1` reads “inactive”.
The result for `O=C(NC(=O)c1c(F)cccc1F)Nc1ccc(OC(F)(F)C(F)OC(F)(F)F)c(Cl)c1` (centres undefined) reads “inactive”; that for `N#CN`, “inactive”.
`COC(=O)c1ccccc1S(=O)(=O)NC(=O)Nc1nc(C)nc(OC)n1`: the molecule was called inactive.
The value for `O=[N+]([O-])/N=C1\NCCN1Cc1ccc(Cl)nc1` was “inactive”; that for `COC(=O)c1ccccc1S(=O)(=O)NC(=O)N(C)c1nc(C)nc(OC)n1` was “inactive”; that for `Oc1ccc(Cl)cc1Cc1ccccc1` was “inactive”.
As for `COc1cc(OC)nc(NC(=O)NS(=O)(=O)c2cc(NC=O)ccc2C(=O)N(C)C)n1`, the molecule was called inactive.
Turning to `O=C1c2ccccc2C(=O)N1SC(Cl)(Cl)Cl`, the result was inactive.
The result for `CCC(C)(C)C(=O)OC1=C(c2ccc(Cl)cc2Cl)C(=O)OC12CCCCC2` reads “inactive”; that for `CNC(=O)Oc1cccc(N=CN(C)C)c1`, “inactive”.
The value for `O=C(O)COc1ccc(Cl)cc1Cl` was “inactive”.
The value for `CCS(=O)(=O)c1cccnc1S(=O)(=O)NC(=O)Nc1nc(OC)cc(OC)n1` was “inactive”.
In the case of `CCCN(CCOc1c(Cl)cc(Cl)cc1Cl)C(=O)n1ccnc1`, the molecule was called inactive.

The values are drawn from PubChem BioAssay (EPA / NIEHS).
